Laboratory results reported in paper PMC4552634, “A New Set of Chemical Starting Points with Plasmodium falciparum Transmission-Blocking Potential for Antimalarial Drug Discovery” (PLoS ONE, 2015).
Among all 13,000 compounds or so, about 3,200 (25%) showed an effect of 50% or more. Some of the results follow.

Tested on: P. falciparum stage V gametocytes
Parameters: BacTiter-Glo ATP luminescence viability of purified stage V gametocytes in 384-well plates, per cent inhibition versus DMSO
Conditions: 48 h, 5 µM; inhibitor

Compound | % Inhibition
c1ccc(-c2cccc(-c3ccccn3)n2)nc1 [TCMDC-123985] | -15.75%
CCCCCCNC[C@@H](O)[C@H](Cc1ccccc1)NC(=O)c1cc(NCC)cc(N2CCCCS2(=O)=O)c1 [TCMDC-135218] | 27.85%
O=c1[nH]c2c(cc1CNC1CCCCC1)c(-c1ccc(F)cc1)nn2-c1ccccc1 [TCMDC-125352] | 14.87%
Cn1nc(-c2cccc(CNC3CCc4ccccc43)c2)c2cnc(NCCCN3CCCC3)nc21 (centres unmarked) [TCMDC-135034] | 78.32%
CC(=O)Nc1ccc(-c2nc3ccc(-c4nc5ccc(NC(C)=O)cc5[nH]4)cc3[nH]2)cc1 [TCMDC-125761] | 0.4612%
CCS(=O)(=O)c1ccc(-c2cnc3[nH]cc(-c4ccc(N)cc4)c3c2)cc1 [TCMDC-132582] | 93.29%
O=S(=O)(NCCN1CCCC1)c1ccc(-c2cccc(CNCc3ccc(F)cc3)c2)cc1 [TCMDC-132407] | 38.56%
CCCCC1(c2ccc(F)cc2)NC(=O)N(CC(=O)c2cc(C)n(Cc3ccco3)c2C)C1=O (centres unmarked) [TCMDC-125119] | 0.3946%
CCOC(=O)c1ccc(N2CCN(CCCNC(=O)/C(=C/C=C/c3cc4cc(Cl)c(Cl)cc4[nH]3)OC)CC2)cc1 [TCMDC-139306] | -53.61%
CNC(=O)c1cnc(Nc2ccc(N3CCN(C)CC3)cc2)nc1Nc1cccc(OC(C)C)c1 [TCMDC-141384] | -23.05%
COc1ccc(NC(=O)/C=C/c2ccccc2Cl)cc1OCCN1CCN(c2ccncc2)CC1 [TCMDC-140732] | 4.813%
O=C(Nc1cccc(OC2CCN(Cc3ccc(F)cc3)CC2)c1)c1ccc(C(F)(F)F)cc1 [TCMDC-133734] | -18.45%
COc1ccc2c(NN=Cc3cccnc3)ccnc2c1 [TCMDC-142029] | 1.197%
COc1ccc(CNc2ccnc3cc(OC)ccc23)cc1 [TCMDC-139267] | 1.914%
O=C(NCCN1CCOCC1)c1ccc(-c2ccc(CNCCCc3ccccc3)cc2)nc1 [TCMDC-134245] | 16.29%
Cc1nc(-c2cccc3c(NC(=O)Nc4ccc5nccc(N6CCN(C)CC6)c5c4)cccc23)no1 [TCMDC-139340] | 66.85%
O=C(NCCc1ccccc1)N(Cc1ccccc1-c1cccc(CNCCc2ccccc2)c1)C1CCN(Cc2ccccc2)CC1 [TCMDC-140610] | 46.01%
COc1cc(OC)nc(-c2cccc(NC(=O)c3ccc4c(=O)n(CCN5CCCCC5)cnc4c3)c2)n1 [TCMDC-132360] | -43.17%
CCCC[C@H](NC(=O)OC(C)(C)C)C(=O)Nc1ccc(Cc2ccc(NC(=O)[C@H](CCCC)NC(=O)OC(C)(C)C)cc2)cc1 [TCMDC-131870] | -71.66%
CN(C)CCOc1cc(NC(=O)Nc2cccc([N+](=O)[O-])c2)ccc1I [TCMDC-139158] | 11.15%
CCNc1cc(C(=O)N[C@@H](Cc2ccccc2)[C@H](O)CNCCc2cccc(C(F)(F)F)c2)cc(N2CCCC2=O)c1 [TCMDC-134552] | -6.04%
COc1ccc2c(NN=Cc3cccc(C)n3)ccnc2c1 [TCMDC-142031] | -34.06%
CN(C)CCOc1cc(NC(=O)Nc2ccc(-c3ccncc3)c3ccccc23)ccc1I [TCMDC-139118] | 23.38%

Compound | % Inhibition
CC(C)N1CCN(C(=O)c2ccc(CNCCCN3CCN(c4cccc(Cl)c4Cl)CC3)s2)CC1 [TCMDC-136520] | 62.19%
O=S1(=O)NC2(CCN(CCc3ccc(Cl)cc3)CC2)Nc2cc(F)cc(F)c21 [TCMDC-124990] | -19.76%
CN1CCN(CC(=O)Nc2ccc(-c3ccc(-c4nc5cc(C(F)(F)F)ccc5[nH]4)s3)cc2)CC1 [TCMDC-136976] | 14.59%
Cc1ccc2nc(-c3cc(-c4ccc(OCc5ccccc5)cc4)cnc3N)[nH]c2c1 [TCMDC-135839] | -50.65%
Cn1nc2ccc3ccccc3c2nc1=N [TCMDC-131260] | 93.18%
COc1ccc(CCc2ccc(-c3c(C)[nH]c(C)c(Cl)c3=O)cc2)cc1OC [TCMDC-135789] | 86.31%
CCCC1N=C(N)N=C(N)N1c1cccc([N+](=O)[O-])c1 (centres unmarked) [TCMDC-131299] | -55.59%
O=C(CCCc1ccccc1)Nc1cccc(N2CCC(N3CCN(c4ccccc4O)CC3)CC2)c1 [TCMDC-124664] | -59.43%
COc1ccccc1C(=O)Nc1cccc(N2CCC(NCc3ccc(-n4cccn4)cc3)CC2)c1 [TCMDC-124643] | 0.3581%
CN1CCOc2ccc(Nc3nnc(-c4cccc(-c5cccnc5)c4)o3)cc2C1 [TCMDC-134278] | -13.91%
NC1=NC(c2ccccc2)(c2ccccc2)C(=O)N1Cc1ccc(-c2cccnc2)cc1 [TCMDC-136999] | -17.43%
Cc1ccc(-c2nc3ccccc3o2)cc1NCc1cc(Cc2ccccc2)ccc1O [TCMDC-125705] | -21.71%
COc1ccccc1OCCN(CC(O)COc1cccc2[nH]c3ccccc3c12)CC(O)COc1cccc2[nH]c3ccccc3c12 (stereo not drawn) [TCMDC-141980] | -17.57%
O=C1c2ccccc2C(=O)N1CCOc1c(Br)cc(Br)cc1CNCCCNc1cc(=O)c2ccccc2[nH]1 [TCMDC-140115] | -3.219%
Fc1ccc2nc(-c3cccc(-c4cccc(CNCCc5ccncc5)c4)c3)[nH]c2c1 [TCMDC-132857] | -45.49%
Cc1ccc(C(=O)Nc2ccc(Nc3ccnc4cc(-c5nccs5)ccc34)cc2O)cc1 [TCMDC-138298] | 75.39%
O=C(Nc1cccc(-c2csc(-c3nc4ccccc4[nH]3)c2)c1)c1ccoc1 [TCMDC-132404] | 1.607%
CCCCCCNCc1c(O)ccc2c(CNCCCCCC)c(O)ccc12 [TCMDC-137592] | -1.678%
CCc1ccc(CN(CCCOc2cccc(CC(=O)NCc3cnc[nH]3)c2)Cc2ccc(-n3ccnc3)cc2)cc1 [TCMDC-134288] | 15.75%
COc1ccc(CNCC2CCC(CNCCc3ccccc3)CC2)cc1Cl (centres unmarked) [TCMDC-140364] | -22.08%
O=C(/C=C/c1ccc(Cl)c(Cl)c1)NCCCCCN1CCCC(CNC(=O)Nc2ccc(C(F)(F)F)cc2)C1 (centres unmarked) [TCMDC-139521] | 91.99%
c1ccc(-c2nc3ccccc3[nH]2)c(Nc2ccnc3cc(-c4nccs4)ccc23)c1 [TCMDC-138346] | 44.29%
COc1cc(NC2=C(c3ccccc3)C(=O)c3ccccc32)ccn1 [TCMDC-135283] | 73.83%

Compound | % Inhibition
CC(C)(C)c1ccc(CN2CCC(CNC(=O)c3cc(-c4ccccc4C(F)(F)F)cs3)C2)cc1 (centres unmarked) [TCMDC-134441] | 105.6%
Cc1cc(N(C)C2CCN(C)CC2)nc(Nc2ccc(Br)cc2)n1 [TCMDC-137015] | 43.74%
CN(C)CCN(C)Cc1cccc(-c2cccc(NC(=O)c3cccc(C#N)c3)c2)c1 [TCMDC-133360] | 6.032%
O=S(=O)(c1ccccc1)n1ccc2cc(Nc3ncnc4cc(C#C[C@H]5CCCN5)sc34)ccc21 [TCMDC-138913] | 83.41%
CC(=O)Nc1ccc(C(=O)NC2CCN(c3ccnc4cc(Cl)ccc34)C2)cc1 (stereo not drawn) [TCMDC-133650] | -2.707%
O=C(c1cc2nc3c(c(C(F)(F)F)n2n1)CCc1ccccc1-3)N1CCN2CCCC2C1 (centres unmarked) [TCMDC-123850] | 0.1952%
COc1cccc2cc(C(=O)N[C@@H](CC(C)C)C(=O)N[C@H](C=NN3CCOC3=O)CC(C)C)oc12 [TCMDC-136064] | 12.6%
COCC(C)n1c(SC(C)C(=O)Nc2cc([N+](=O)[O-])ccc2Cl)nc2ccccc2c1=O (stereo not drawn) [TCMDC-123709] | -35.25%
CC(C)CCCC(C)(C)NC[C@@H](O)[C@H](Cc1ccccc1)NC(=O)c1cccc(CCC2CC2)c1 [TCMDC-136602] | 71.1%
FC(F)(F)c1ccc2[nH]c(-c3ccc(-c4ccc(CNCc5cnn(-c6ccccc6)n5)cc4)s3)nc2c1.O=C(O)C(F)(F)F [TCMDC-132975] | -22.66%
Cc1cccc2nc(-c3ccc(-c4ccc(CNCc5cccc(N)c5)cc4)cc3)[nH]c12.O=C(O)C(F)(F)F [TCMDC-132938] | -30.59%
COc1cccc(C(=O)NC(C=Cc2ccccc2)c2cc(Cl)c3cccnc3c2O)c1 (centres unmarked) [TCMDC-125550] | 112.7%
Cc1ccc(CNC(=O)[C@H](Cc2ccccc2)Nc2cc(C)nc(Nc3ccccc3)n2)cc1 [TCMDC-134858] | 7.065%
Cc1ccc(N2CCN(CCCCNC(=O)c3ccc(NC(=O)c4ccc(Cl)cc4)cc3)CC2)c(C)c1 [TCMDC-138507] | 8.523%
O=C(Nc1nc(-c2ccccn2)cs1)c1ccc(S(=O)(=O)N2CCc3ccccc32)cc1 [TCMDC-125432] | 10.03%
O=C(Nc1cc(C(F)(F)F)ccc1N1CCOCC1)C(Cl)(Cl)Cl [TCMDC-123707] | 15.78%
COc1cc(Cc2cnc(N)nc2N)cc(OC)c1OCCCCC(=O)O [TCMDC-137352] | 14.26%
CC1CCCCC1N(C)C1CCN(CCCNC(=O)C=Cc2cccc(C(F)(F)F)c2)CC1 (stereo not drawn) [TCMDC-124443] | 53.92%
O=C(Nc1cccc(-c2cccc(-c3nc4ccc(F)cc4[nH]3)c2)c1)Nc1ccc2c(c1)OCO2 [TCMDC-133165] | 6.84%
O=C(Nc1ccc(Cl)cc1)Nc1ccc(-c2csc(-c3nc4ccccc4[nH]3)c2)cc1 [TCMDC-133174] | 10.18%
CNc1ccc(CNCc2cccc(-c3ccc(-c4nc5cccc(C)c5[nH]4)s3)c2)cc1.O=C(O)C(F)(F)F [TCMDC-132983] | 78.71%
CS(=O)(=O)CCNCc1cc(-c2cc3ncnc(Nc4ccc(OCc5cccc(F)c5)c(Cl)c4)c3s2)cs1 [TCMDC-138726] | -0.4482%
